# In PubChem BioAssay (NCI):
# Compounds without any hit were thinned out: in the full panel of roughly 83,000, 20% have a hit.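 Compound tested at a single concentration for 48 hours in 96-well plates; a percent growth value below 10 was scored as active.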 The source made the active and inactive calls.
# Tested on: HL-60(TB) leukemia
# Assay: NCI-60 one-dose screen, 48 h (100 = growth as untreated, 0 = no growth, -100 = all killed)
# Conditions: 10 µM unless noted
row,Compound,growth
1,COc1cc2c(cc1OCCCN1CCN(CCCn3c4ccccc4c4ccccc43)CC1)N=C[C@@H]1CCCN1C2=O,-44.8% (active)
2,C=C1C(=O)O[C@H]2[C@H]1CC/C(Cn1cc(-c3ccc(N)cc3)nn1)=C\CC[C@@]1(C)O[C@@H]21,-27.9% (active)
3,CCOC(=O)c1c(C)[nH]c(CO)c1C,97.1% (inactive)
4,CC1=CC(=O)OC1C/C=C(\C)CCC1[C@@]2(C)CCC[C@@](C)(C(=O)O)C2CC[C@@]1(C)O (some centres not stated),95.8% (inactive)
5,CC(=O)OC[C@]12CC[C@@H]([C@@H](C)C(N)=O)[C@@H]1[C@H]1CC[C@@H]3[C@@]4(C)CC[C@H](OC(C)=O)C(C)(C)[C@@H]4CC[C@@]3(C)[C@]1(C)CC2,-23.1% [100 µM] (active)
6,Cn1c(C(=O)c2cccc3ccccc23)nc2ccccc21,3.94% (active)
7,O=C(Nc1ccc(Br)cc1F)c1cc(I)ccc1O,-33.3% (active)
8,O=[N+]([O-])c1ccc2nc3c4ccccc4c4ccccc4c3nc2c1,77.2% (inactive)
9,COc1ccc2c(c1)C(=O)c1c-2c(=O)n(CCCCCCC(=O)NO)c2ccccc12,12.7% (inactive)
10,O=C1/C=C/[C@@H](O)[C@@H]2C[C@@H](O)C[C@H]2/C=C/CCC[C@H](CCc2ccc(NC(=S)Nc3ccc4c(c3)C(=O)OC43c4ccc(O)cc4Oc4cc(O)ccc43)cc2)O1,4.65% (active)
11,CN(C)CCNc1nc2ccccc2c2c1c1c(n2Cc2ccccc2)-c2ccccc2C1=O,-85% (active)
12,COc1ccc(-c2cn[nH]c2-c2cc(OC)c(OC)c(OC)c2)cc1,-21.2% (active)
